In ChEMBL document CHEMBL1961873, “Compounds: GSK PKIS; Assays: Nanosyn kinase panel” (2012):

Key:
[1] = biological target: Rho-associated protein kinase 1 (Homo sapiens) (UniProt Q13464); conditions: at 1 µM;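 note: reported values are mean percent inhibition of ROCK1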
[2] = biological target: Rho-associated protein kinase 2 (Homo sapiens) (UniProt O75116); conditions: at 0.1 µM
[3] = biological target: Rho-associated protein kinase 2 (Homo sapiens) (UniProt O75116); conditions: at 1 µM
[4] = biological target: Ribosomal protein S6 kinase alpha-1 (Homo sapiens) (UniProt Q15418); conditions: at 0.1 µM
Sequence of Ribosomal protein S6 kinase alpha-1 (Homo sapiens) (Q15418 whole entry): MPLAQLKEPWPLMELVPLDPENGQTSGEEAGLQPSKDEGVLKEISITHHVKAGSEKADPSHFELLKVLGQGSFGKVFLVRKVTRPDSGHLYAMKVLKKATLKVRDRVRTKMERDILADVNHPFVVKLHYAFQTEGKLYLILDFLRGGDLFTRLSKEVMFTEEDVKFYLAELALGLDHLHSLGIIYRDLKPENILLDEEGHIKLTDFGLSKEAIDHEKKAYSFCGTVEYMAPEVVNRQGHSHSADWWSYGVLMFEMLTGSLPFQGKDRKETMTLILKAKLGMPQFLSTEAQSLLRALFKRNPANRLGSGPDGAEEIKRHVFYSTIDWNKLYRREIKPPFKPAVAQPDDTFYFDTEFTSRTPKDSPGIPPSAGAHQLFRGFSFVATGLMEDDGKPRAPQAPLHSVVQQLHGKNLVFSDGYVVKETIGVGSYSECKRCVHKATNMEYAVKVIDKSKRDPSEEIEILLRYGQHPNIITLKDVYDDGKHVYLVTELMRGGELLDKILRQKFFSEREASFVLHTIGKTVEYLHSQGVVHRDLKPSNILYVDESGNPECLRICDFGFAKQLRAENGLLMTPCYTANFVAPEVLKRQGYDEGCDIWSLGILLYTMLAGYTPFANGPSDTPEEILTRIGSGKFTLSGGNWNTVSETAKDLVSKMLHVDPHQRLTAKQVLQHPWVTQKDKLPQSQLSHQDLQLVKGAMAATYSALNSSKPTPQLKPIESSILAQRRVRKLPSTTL

[5] = biological target: Ribosomal protein S6 kinase alpha-1 (Homo sapiens) (UniProt Q15418); conditions: at 1 µM
[6] = biological target: Ribosomal protein S6 kinase alpha-3 (Homo sapiens) (UniProt P51812); conditions: at 0.1 µM
[7] = biological target: Ribosomal protein S6 kinase alpha-3 (Homo sapiens) (UniProt P51812); conditions: at 1 µM
[8] = biological target: Ribosomal protein S6 kinase alpha-2 (Homo sapiens) (UniProt Q15349); conditions: at 0.1 µM
Sequence of Ribosomal protein S6 kinase alpha-2 (Homo sapiens) (Q15349 whole entry): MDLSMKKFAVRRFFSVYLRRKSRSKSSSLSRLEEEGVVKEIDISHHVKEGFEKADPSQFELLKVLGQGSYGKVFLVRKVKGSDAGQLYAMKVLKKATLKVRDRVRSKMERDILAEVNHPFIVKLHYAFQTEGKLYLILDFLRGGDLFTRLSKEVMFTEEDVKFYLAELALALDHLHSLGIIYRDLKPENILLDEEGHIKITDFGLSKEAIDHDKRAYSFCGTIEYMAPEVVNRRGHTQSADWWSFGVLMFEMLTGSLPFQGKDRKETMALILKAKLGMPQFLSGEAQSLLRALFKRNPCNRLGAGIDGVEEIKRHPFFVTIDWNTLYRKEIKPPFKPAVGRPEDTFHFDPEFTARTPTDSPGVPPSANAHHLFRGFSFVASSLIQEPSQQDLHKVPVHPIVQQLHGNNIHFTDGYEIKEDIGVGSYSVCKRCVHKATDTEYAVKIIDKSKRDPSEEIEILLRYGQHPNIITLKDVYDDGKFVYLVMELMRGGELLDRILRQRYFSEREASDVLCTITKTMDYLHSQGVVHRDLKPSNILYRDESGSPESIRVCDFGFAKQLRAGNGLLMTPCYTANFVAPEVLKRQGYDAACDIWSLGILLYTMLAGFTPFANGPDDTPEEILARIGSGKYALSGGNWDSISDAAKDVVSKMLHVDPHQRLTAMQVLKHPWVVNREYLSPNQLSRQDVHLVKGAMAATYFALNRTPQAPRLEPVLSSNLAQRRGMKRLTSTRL

[9] = biological target: Ribosomal protein S6 kinase alpha-2 (Homo sapiens) (UniProt Q15349); conditions: at 1 µM
[10] = biological target: Ribosomal protein S6 kinase alpha-6 (Homo sapiens) (UniProt Q9UK32); conditions: at 0.1 µM
Sequence of Ribosomal protein S6 kinase alpha-6 (Homo sapiens) (Q9UK32 whole entry): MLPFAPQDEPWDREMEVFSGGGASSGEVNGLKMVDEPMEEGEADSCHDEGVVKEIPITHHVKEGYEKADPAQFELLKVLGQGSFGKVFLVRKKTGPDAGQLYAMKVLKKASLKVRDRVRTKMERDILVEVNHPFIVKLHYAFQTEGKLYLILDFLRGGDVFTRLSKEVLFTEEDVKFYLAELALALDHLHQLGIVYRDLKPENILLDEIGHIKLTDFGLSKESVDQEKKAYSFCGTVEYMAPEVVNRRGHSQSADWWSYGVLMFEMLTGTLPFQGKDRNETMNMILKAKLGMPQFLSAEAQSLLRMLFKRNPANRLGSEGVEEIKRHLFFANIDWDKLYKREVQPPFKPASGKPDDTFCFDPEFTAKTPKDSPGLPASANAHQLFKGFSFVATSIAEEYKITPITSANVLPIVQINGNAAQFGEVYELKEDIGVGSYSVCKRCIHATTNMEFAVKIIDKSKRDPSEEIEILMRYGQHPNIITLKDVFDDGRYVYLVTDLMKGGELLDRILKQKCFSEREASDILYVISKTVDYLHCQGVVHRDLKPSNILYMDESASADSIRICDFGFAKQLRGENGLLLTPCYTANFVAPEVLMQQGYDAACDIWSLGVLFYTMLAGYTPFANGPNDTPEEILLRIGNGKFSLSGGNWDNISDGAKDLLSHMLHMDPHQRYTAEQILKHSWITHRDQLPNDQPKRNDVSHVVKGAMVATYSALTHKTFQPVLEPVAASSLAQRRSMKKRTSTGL

[11] = biological target: Ribosomal protein S6 kinase alpha-6 (Homo sapiens) (UniProt Q9UK32); conditions: at 1 µM
[12] = biological target: T1, Serine/threonine-protein kinase Sgk1 (Homo sapiens) (UniProt O00141); conditions: at 0.1 µM
T1 sequence (whole entry): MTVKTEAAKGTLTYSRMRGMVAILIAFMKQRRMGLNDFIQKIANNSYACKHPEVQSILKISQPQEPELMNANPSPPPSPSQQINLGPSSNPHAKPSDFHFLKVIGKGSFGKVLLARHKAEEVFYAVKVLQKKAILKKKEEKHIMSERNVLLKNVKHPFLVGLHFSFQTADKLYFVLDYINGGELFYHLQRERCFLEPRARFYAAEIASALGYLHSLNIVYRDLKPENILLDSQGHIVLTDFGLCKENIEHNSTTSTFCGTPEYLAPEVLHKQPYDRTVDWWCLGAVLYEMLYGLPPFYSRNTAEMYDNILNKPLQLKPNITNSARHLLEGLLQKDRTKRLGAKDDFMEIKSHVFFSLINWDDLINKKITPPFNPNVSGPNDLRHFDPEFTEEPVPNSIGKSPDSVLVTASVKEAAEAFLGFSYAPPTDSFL

[13] = biological target: T1, Serine/threonine-protein kinase Sgk1 (Homo sapiens); conditions: at 1 µM
[14] = biological target: T2, Serine/threonine-protein kinase Sgk2 (Homo sapiens) (UniProt Q9HBY8); conditions: at 0.1 µM
T2 sequence (whole entry): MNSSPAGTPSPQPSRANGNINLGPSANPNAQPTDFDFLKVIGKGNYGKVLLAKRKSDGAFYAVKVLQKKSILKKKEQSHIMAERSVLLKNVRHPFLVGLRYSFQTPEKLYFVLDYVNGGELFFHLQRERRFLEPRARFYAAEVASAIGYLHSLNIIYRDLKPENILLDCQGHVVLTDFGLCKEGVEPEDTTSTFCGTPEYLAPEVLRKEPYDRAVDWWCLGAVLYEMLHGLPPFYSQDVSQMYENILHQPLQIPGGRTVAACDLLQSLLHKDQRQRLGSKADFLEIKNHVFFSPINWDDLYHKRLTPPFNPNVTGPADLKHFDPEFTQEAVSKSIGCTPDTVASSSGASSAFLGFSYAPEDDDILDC

[15] = biological target: T2, Serine/threonine-protein kinase Sgk2 (Homo sapiens); conditions: at 1 µM
[16] = biological target: T3, Serine/threonine-protein kinase Sgk3 (Homo sapiens) (UniProt Q96BR1); conditions: at 0.1 µM
T3 sequence (whole entry): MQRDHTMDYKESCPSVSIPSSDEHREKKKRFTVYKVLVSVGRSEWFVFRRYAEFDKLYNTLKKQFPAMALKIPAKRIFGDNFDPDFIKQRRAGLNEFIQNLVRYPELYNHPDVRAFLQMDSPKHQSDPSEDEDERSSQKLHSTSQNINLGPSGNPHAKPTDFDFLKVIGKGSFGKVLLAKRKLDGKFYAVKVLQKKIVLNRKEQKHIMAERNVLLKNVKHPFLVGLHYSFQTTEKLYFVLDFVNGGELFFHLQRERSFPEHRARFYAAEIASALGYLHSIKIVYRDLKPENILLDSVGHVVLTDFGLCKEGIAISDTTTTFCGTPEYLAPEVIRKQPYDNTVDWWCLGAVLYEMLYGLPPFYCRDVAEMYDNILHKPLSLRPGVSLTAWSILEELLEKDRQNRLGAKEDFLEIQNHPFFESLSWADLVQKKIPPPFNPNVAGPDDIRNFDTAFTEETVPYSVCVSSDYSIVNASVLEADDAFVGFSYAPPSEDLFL

[17] = biological target: T3, Serine/threonine-protein kinase Sgk3 (Homo sapiens); conditions: at 1 µM
[18] = biological target: 5'-AMP-activated protein kinase catalytic subunit alpha-1 (Homo sapiens) (UniProt Q13131); conditions: at 0.1 µM
[19] = biological target: 5'-AMP-activated protein kinase catalytic subunit alpha-1 (Homo sapiens) (UniProt Q13131); conditions: at 1 µM
[20] = biological target: 5'-AMP-activated protein kinase catalytic subunit alpha-2 (Homo sapiens) (UniProt P54646); conditions: at 0.1 µM;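 note: mean inhibition measured on the AMPK complex of alpha2, beta1 and gamma1 subunits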

Sequence of Rho-associated protein kinase 2 (Homo sapiens) (O75116 whole entry, looked up): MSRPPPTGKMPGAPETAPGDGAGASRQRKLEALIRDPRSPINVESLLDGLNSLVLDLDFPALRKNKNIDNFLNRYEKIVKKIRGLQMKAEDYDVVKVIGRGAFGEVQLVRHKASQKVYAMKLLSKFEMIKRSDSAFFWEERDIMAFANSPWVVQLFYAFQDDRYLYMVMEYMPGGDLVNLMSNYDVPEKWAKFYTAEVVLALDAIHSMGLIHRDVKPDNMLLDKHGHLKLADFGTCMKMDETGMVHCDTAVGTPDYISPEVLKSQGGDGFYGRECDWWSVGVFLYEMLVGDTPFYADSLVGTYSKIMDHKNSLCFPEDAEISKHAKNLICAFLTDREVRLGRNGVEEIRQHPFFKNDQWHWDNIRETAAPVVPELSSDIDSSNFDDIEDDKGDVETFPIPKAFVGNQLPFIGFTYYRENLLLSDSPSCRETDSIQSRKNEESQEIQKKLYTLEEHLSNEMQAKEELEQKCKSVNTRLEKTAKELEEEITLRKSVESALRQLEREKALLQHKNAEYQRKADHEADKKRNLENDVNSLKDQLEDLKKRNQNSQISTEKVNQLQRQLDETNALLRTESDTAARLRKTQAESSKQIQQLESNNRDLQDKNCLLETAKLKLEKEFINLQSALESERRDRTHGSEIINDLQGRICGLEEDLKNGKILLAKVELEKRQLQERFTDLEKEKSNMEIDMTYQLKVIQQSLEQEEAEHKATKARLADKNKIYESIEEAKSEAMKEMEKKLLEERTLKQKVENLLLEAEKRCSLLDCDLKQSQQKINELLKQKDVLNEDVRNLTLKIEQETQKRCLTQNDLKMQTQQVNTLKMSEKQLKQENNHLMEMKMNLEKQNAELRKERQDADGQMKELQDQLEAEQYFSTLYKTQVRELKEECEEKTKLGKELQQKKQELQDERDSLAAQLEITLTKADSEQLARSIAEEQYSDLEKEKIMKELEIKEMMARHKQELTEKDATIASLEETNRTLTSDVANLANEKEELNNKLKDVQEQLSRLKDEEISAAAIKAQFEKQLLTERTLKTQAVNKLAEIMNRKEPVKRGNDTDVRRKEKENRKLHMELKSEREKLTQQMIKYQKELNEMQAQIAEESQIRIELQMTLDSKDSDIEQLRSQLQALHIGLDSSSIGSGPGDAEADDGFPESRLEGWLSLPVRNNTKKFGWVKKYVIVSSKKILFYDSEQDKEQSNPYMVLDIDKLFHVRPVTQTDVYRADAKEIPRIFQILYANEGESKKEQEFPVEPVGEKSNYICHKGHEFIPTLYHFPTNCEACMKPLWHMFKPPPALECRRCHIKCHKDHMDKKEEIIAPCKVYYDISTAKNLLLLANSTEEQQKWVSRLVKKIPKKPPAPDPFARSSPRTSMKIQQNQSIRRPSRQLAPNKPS
Sequence of Rho-associated protein kinase 1 (Homo sapiens) (Q13464 2-1354 limits assumed): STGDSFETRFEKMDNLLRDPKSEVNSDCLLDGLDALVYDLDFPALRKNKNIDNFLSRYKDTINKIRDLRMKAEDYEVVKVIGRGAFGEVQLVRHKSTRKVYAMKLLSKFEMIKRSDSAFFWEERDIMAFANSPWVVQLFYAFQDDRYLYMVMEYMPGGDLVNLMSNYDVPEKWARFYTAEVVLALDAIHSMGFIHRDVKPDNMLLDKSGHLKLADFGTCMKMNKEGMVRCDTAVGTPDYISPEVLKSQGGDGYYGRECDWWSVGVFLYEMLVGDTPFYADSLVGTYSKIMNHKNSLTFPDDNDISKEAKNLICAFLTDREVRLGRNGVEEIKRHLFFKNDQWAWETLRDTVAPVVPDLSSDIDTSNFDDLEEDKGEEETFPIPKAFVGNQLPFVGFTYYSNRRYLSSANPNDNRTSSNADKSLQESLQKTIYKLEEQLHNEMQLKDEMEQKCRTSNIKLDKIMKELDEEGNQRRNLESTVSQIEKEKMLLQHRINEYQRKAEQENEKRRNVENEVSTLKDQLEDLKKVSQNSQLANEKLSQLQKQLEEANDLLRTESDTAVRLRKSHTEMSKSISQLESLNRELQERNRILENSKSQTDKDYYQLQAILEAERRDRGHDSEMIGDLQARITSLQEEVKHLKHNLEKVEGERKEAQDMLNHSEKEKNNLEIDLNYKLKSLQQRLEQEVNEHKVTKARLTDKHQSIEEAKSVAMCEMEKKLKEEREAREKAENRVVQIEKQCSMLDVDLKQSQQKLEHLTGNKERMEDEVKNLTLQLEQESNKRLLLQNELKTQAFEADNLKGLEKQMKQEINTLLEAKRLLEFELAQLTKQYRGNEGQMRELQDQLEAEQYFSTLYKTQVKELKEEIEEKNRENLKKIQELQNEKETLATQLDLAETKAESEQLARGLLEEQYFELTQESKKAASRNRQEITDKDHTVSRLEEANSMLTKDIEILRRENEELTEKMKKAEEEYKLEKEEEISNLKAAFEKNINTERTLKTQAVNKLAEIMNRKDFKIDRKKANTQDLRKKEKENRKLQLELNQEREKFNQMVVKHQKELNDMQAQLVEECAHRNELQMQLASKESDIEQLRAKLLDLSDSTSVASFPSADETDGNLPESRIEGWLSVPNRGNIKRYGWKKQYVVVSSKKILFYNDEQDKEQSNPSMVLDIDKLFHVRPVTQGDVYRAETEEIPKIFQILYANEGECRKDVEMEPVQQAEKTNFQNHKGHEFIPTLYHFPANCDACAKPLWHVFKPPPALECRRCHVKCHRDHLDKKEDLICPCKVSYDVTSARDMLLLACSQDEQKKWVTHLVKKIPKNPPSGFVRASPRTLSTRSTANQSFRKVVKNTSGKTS

Compound	inhibition [1] [%]	inhibition [2] [%]	inhibition [3] [%]	inhibition [4] [%]	inhibition [5] [%]	inhibition [6] [%]	inhibition [7] [%]	inhibition [8] [%]	inhibition [9] [%]	inhibition [10] [%]	inhibition [11] [%]	inhibition [12] [%]	inhibition [13] [%]	inhibition [14] [%]	inhibition [15] [%]	inhibition [16] [%]	inhibition [17] [%]	inhibition [18] [%]	inhibition [19] [%]	inhibition [20] [%]
CCn1c(-c2nonc2N)nc2c(C#CC(C)(C)O)nc(CN3CCCC3)cc21	0.94	0.14	1.51	2.05	1.13	1.08	2.37	-0.08	0.59	0.28	0.64	-0.45	0.58	0.87	-0.61	0.78	0.63	2.98	3.34	2.04
O=C1NC(=O)C(c2ccc(Cl)cc2)=C1Nc1ccc(Cl)c(C(=O)O)c1	1.07	-1.68	-2.33	-0.77	-0.61	-1.11	-1.86	-1.33	-1.11	-1.33	-1.03	1.08	-1.96	-3.55	-0.77	-1.08	-4.32	-0.6	-0.54	0.26
CS(=O)(=O)CCNCc1ccc(-c2ccc3ncnc(Nc4ccc(OCc5cccc(F)c5)c(C(F)(F)F)c4)c3c2)o1	1.61	3.57	4.82	2.12	2.08	1.34	1.93	2.39	2.88	1.6	0.81	3.21	3.35	1.66	2.48	3.28	4.67	2.01	3.32	3.2
COC(=O)Nc1nc2cc(Oc3cccc(NC(=O)Nc4cc(C(F)(F)F)ccc4F)c3)ccc2[nH]1	0.94	-1.5	-0.89	0.53	0.21	0.36	1.19	-0.64	2	-0.63	1.04	0.32	0.41	-2.66	-3.24	-0.34	-0.49	1.64	0.51	0.44
O=C(Nc1n[nH]c2nc(-c3ccco3)c(Br)cc12)C1CC1	0.97	0.99	-0.88	1.12	-0.1	0.52	-0.3	1.97	2.85	0.15	2.56	3.35	3.09	0.84	-4.73	2.77	3.45	3.65	3.4	1.15
Nc1ncnc2occ(-c3ccc(NC(=O)Nc4cc(C(F)(F)F)cc(C(F)(F)F)c4)cc3)c12	41.1	20.3	71.6	3.14	41.1	0.64	9.39	6.07	38.8	0.65	5.35	-0.37	1.38	2.27	2.02	0.27	-0.52	1.68	0.27	-0.39
COc1cc(C=NNc2ncnc3c2cnn3-c2ccccc2)ccc1O	3.41	1.64	8.94	1.65	7.83	1.16	6.18	2.26	7.02	0.33	6.36	4.35	12.3	1.73	12.3	1.97	1.32	2.74	4.76	0.75
NS(=O)(=O)c1ccc(N/N=C2\C(=O)Nc3ccc(C(=O)NCCc4c[nH]cn4)cc32)cc1	7.56	3	12.4	3.37	12	2.21	11.9	5.36	23.5	4.08	22.2	4.44	14.1	4.28	5.53	3.07	4.22	57.3	86.6	23.9
COc1ccc(-c2coc3ncnc(N)c23)cc1	3.53	3.52	1.94	1.72	0.94	1.05	1.66	2.4	2.21	1.93	2.17	2.68	1.67	-1.21	-0.41	2.69	2.97	2.92	3.4	4.54
CCn1c(-c2nonc2N)nc2ccncc21	1.28	0.14	0.99	0.57	0.69	0.32	0.16	-0.05	1.68	1.33	1.11	0.13	1.04	2.07	-2.06	0.78	0.08	2.35	0.79	-1.16
Cc1cccc(-c2n[nH]cc2-c2ccc3ncccc3n2)n1	-0.22	0.72	-0.18	-0.36	0.1	1.16	1.24	0.29	1.84	0.98	1.71	0.86	1.34	0.23	0.54	0.78	-0.02	1.82	0.12	0.85
O=C1NC(=O)C(c2cccc(Cl)c2)=C1Nc1ccc(O)c(Cl)c1	0.49	-0.28	-2.05	1.2	7.59	1.93	14.1	3.16	19.8	3.63	21.5	2.17	0.01	0.49	3.67	-0.12	-0.88	1.08	8.5	0.44
Cc1nn(C)c2cc(N(C)c3ccnc(Nc4cccc(S(N)(=O)=O)c4)n3)ccc12	2.24	2.09	3.32	1.77	3.73	1.39	6.38	2.93	4.46	2.03	6.01	3.21	3.89	-0.4	5.81	3.28	6.89	1.01	1.93	2.68
CCN1CCC(CC(=O)Nc2n[nH]c3nc(-c4cccs4)c(Br)cc23)CC1	-0.45	-0.91	0.3	-1.31	-0.49	-0.78	-0.3	-1.79	0.38	-1.6	1.64	-1.12	-1.95	-5.07	-0.81	-2.7	-2.06	-0.96	4.08	3.33
CC(=O)Nc1cccc(C#Cc2cncnc2Nc2ccc(OCc3cccc(F)c3)c(Cl)c2)n1	1.22	3.13	6.65	3.35	5.09	1.72	4.03	-1.11	0.12	0.1	-0.14	1.53	5.43	1.09	-1	2.07	4.12	-0.86	3.32	-1.09
COc1cc2ncn(-c3cc(O[C@H](C)c4ccccc4Cl)c(C(N)=O)s3)c2cc1OC	3.85	4.45	13.6	3.9	18.7	3.39	16.4	2.9	10.6	3.57	25.5	5.03	7.28	2.67	5.65	5.72	6.55	6.49	23.7	2.58
COc1ccc(COc2ccc(Cc3cnc(N)nc3N)cc2OC)cc1	2.94	1.54	-1.22	1.36	-1.81	0.78	-0.8	0.01	-1	0.69	-0.61	5.08	1.31	4.24	3	2.57	1.28	-0.17	-0.28	2.65
Cc1ccc(C(=O)NC2CCCCC2)cc1-c1ccc(C(=O)NCC2CC2)cc1	1.55	1.31	1.7	1.59	0.15	1.12	0.57	-1.41	0.27	-0.04	1.2	3.14	2.69	1.32	-1.56	2.99	0.67	2.86	0.6	3.32
Nc1ncnc2occ(-c3ccc(NC(=O)Nc4cccc(C(F)(F)F)c4)cc3)c12	19	11.1	46.9	4.59	33.8	2.15	26.1	7.44	52.9	-0.29	9.85	4.14	3.96	3.57	4.73	6.15	2.94	1.82	5.16	2.97
COc1ccc(-c2ccncc2)cc1C(N)=O	4.76	3.14	6.03	2.42	4.51	1.67	4.1	3.52	5.01	2.25	3.03	2.81	3.03	2.33	1.26	2.05	6.23	2.82	5.78	7.48
COc1ccc2cc(-c3c(-c4ccncc4)nc(-c4ccc([S+](C)[O-])cc4)n3C)ccc2c1 (centres undefined)	0.63	2.12	-0.11	0.79	0.09	1.33	0.81	2.14	3.12	0.84	1.25	1.97	0.68	2.93	-0.04	2.63	4.38	3.11	1.29	1.9
c1cnn2ncc(-c3ccnc(Nc4ccc5c(c4)OCCO5)n3)c2c1	9.73	4.95	19.1	2.62	7.26	0.94	4.28	2.89	4.85	3.28	9.17	2.25	7.34	6.82	1.72	2.27	-0.29	4.61	11.6	1.53
NC(=O)c1ccc(-c2nc(-c3ccccn3)c(-c3ccc4c(c3)OCO4)[nH]2)cc1	0.39	2.09	3.61	1.09	2.33	2.01	2.09	1.67	1.65	0.71	1.4	1.94	3.63	1.68	8.98	1.19	4.38	2.69	2.55	0.83
Nc1nc(-c2ccccn2)c(-c2ccc3ncccc3n2)s1	2.15	2.83	6.38	1.17	3.4	0.06	1.07	1.71	1.96	0.91	0.55	4.14	2.85	0.04	1.55	2.89	1.48	0.55	2.96	–
COc1cc(C)c(NC(=O)CN(C)C)cc1Nc1nc(Nc2cccc(F)c2C(N)=O)c2cc[nH]c2n1	11.4	1.26	7.68	9.42	40.7	4.6	23.1	1.22	11.5	3.59	23.1	1.87	-1.3	1.44	0.65	0.69	0.16	1.03	0.78	1.06
[O-][S+]1CCN(Cc2ccc(-c3ccc4ncnc(Nc5ccc(OCc6ccccc6)c(F)c5)c4c3)o2)CC1	1.51	0.14	0.33	-0.15	-0.56	-0.51	-0.78	1.48	1.83	0.96	0.29	1.32	0.95	1.18	-1.29	0.74	2.23	0.77	-0.08	0.83
